KDM5B inhibitor = KDM5B demethylase inhibition | AID 1347165 | Q9UGL1 | actives 2.6% (n = 220,000) | Potency, µM (titrated, usually from 57.7 µM), most hits filed as inhibitors | KDM5B demethylase, FDH-coupled NADH fluorescence (FDH is formaldehyde dehydrogenase); active = well fitted inhibition curve with a large enough effect; also: nearly all actives have a fitted effect of over 70% in size
Target sequence (Q9UGL1 whole entry, looked up): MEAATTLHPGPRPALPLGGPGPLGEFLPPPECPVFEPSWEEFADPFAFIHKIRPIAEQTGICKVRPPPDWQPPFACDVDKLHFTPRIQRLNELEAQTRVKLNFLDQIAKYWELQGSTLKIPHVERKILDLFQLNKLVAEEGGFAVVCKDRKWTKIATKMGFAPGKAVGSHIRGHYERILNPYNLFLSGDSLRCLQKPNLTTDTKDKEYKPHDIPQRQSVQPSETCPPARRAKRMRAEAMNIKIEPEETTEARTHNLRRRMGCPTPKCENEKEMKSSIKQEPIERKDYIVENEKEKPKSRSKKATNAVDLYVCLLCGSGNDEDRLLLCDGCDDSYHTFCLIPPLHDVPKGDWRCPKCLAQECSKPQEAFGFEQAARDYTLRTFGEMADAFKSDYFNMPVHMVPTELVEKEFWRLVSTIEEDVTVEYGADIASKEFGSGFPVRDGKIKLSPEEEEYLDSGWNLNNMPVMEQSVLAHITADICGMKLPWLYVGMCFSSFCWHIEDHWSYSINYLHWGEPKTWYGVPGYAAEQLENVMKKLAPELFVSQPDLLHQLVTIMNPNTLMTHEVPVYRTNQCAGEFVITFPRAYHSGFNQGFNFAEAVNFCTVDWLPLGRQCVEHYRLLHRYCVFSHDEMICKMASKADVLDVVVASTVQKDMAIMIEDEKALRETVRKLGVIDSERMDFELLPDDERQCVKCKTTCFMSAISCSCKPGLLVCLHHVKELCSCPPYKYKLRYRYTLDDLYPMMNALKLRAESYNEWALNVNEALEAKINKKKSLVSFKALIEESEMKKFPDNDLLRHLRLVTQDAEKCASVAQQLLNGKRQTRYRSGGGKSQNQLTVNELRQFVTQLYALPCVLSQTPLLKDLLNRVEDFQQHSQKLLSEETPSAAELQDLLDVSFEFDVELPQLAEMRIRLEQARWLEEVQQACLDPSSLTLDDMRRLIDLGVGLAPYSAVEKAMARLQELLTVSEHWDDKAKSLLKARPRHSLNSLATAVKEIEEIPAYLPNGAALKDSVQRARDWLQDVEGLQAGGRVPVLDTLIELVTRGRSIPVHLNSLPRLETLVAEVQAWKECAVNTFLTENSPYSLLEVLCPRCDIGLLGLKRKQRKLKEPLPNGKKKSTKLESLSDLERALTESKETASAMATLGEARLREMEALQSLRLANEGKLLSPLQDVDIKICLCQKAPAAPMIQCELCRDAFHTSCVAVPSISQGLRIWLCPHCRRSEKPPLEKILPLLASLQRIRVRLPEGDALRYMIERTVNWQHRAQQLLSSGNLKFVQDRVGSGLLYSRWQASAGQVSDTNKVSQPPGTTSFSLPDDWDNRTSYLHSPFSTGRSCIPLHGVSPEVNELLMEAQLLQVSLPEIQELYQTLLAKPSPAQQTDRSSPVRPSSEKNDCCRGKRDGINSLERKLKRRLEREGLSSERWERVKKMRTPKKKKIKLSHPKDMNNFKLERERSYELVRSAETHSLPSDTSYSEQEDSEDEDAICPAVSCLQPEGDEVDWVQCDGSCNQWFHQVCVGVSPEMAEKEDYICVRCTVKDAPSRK
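Measured: NADH fluorescence change, 30 min, RT. System: KDM5BΔAP 200 nM final, H3K4me3 peptide, α-KG, Fe(II), ascorbate, NAD⁺ plus FDH, pH 7.5 HEPES. Compounds: titrated, 10 min pre-incubation with enzyme.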
A number is an active result. The sample as a whole holds a higher share of hits than the screen did.

Screening CCOCC(=O)N1CCc2nc3cc(-c4ccc(OC)cc4)[nH]n3c(=O)c2C1 returned KDM5B inhibitor 25µM.
Screening COCCOc1ccnc(-c2noc([C@@H]3CCCN3C3CCN(C(C)=O)CC3)n2)c1 returned KDM5B inhibitor inactive.
`CCCOc1nc2ccccc2nc1N1CCC(C(=O)NC2CCCC2)CC1` gave KDM5B inhibitor inactive.
Screening O=C(NCCCn1ccnc1)c1ccc(C2CCCNC2)cc1 (stereo not given) returned KDM5B inhibitor inactive.
Cc1cccc(OC[C@H]2C[C@@H](NC(=O)c3ccccc3)[C@H](O)[C@@H]2O)n1 was read as KDM5B inhibitor 35µM.
For COc1ccc(CCNC(=O)Cn2c(=O)nc(-c3ccccc3F)c3cc(Cl)ccc32)cc1OC the results were KDM5B inhibitor inactive.
`COc1cccc(-c2cc3c(=O)n(CCNC(=O)c4ccccc4)ccn3n2)c1` gave KDM5B inhibitor inactive.
For COc1ccc(-c2cnc3[nH]cc(CC(=O)NCCc4ccccn4)c3c2)cc1 the results were KDM5B inhibitor 35µM.
`OCCC1CN(Cc2cnn(-c3ccccc3)c2)CCN1Cc1cccs1` (stereo not given) gave KDM5B inhibitor inactive.
For CCC(C(=O)NCc1nnc2c(-c3nc(C4CC4)no3)cccn12)c1ccccc1 (stereo not given) the results were KDM5B inhibitor 32µM.
Screening Cc1ccc(CN2C[C@@H]3C(=O)N(CCCN4CCCC4=O)C(=O)[C@@H]3C2)cc1 returned KDM5B inhibitor inactive.
For CCCCc1nn2cc(-c3ccc(C)c(C)c3)nc2s1 the results were KDM5B inhibitor inactive.
For O=C(c1ccoc1)N1CCC(Nc2cccn3ncnc23)CC1 the results were KDM5B inhibitor 13µM.
O=C1NCCCCCCN(C(=O)c2ccco2)[C@H]2CCC[C@@H]12 was read as KDM5B inhibitor inactive.
Screening CSc1cccc(NC(=O)/C=C/c2cccc(F)c2)c1 returned KDM5B inhibitor inactive.
CCOCC(=O)N1CCC(N2CC(OCC3CC3)C23CCCCC3)CC1 (stereo not given) was read as KDM5B inhibitor inactive.
CC(C)Cc1nnc(NC(=O)c2cc(=O)c3ccccc3o2)s1 was read as KDM5B inhibitor inactive.
Screening N#Cc1cccc(C(=O)C(C#N)C(=O)Nc2cccc(C(F)(F)F)c2)c1 (stereo not given) returned KDM5B inhibitor inactive.
Cc1ccc(CNC(=O)Cn2cccc2-c2nc(-c3ccccc3)no2)cc1 was read as KDM5B inhibitor inactive.
For O=C(c1nc(-c2ccc(Cl)cc2)c2ccccn12)N1CCN(c2ncccn2)CC1 the results were KDM5B inhibitor 25.1µM.
`O=C(Nc1cccc(Cl)c1)N1CCN(c2ccc(Cl)c(Cl)c2)CC1` gave KDM5B inhibitor inactive.
Cc1cc(CNC(=O)c2cc(-c3ccco3)nc3c(Cl)cccc23)no1 was read as KDM5B inhibitor 28µM.
CCCNC(=O)NCC1c2cc(OC)c(OC)cc2CCN1C(=O)NCC (stereo not given) was read as KDM5B inhibitor inactive.
`O=C(NCc1nnc2ccc(-c3ccccc3)nn12)c1ccc(F)cc1Cl` gave KDM5B inhibitor 28µM.
COc1ccc(-c2nc(C3CC3)nc3c2CCN(Cc2ccc(C(F)(F)F)cc2)CC3)cc1 was read as KDM5B inhibitor 50µM.
`CCC(C)NC(=O)C1COC2(CCN(C(=O)CC(C)(C)C)CC2)N1C(=O)c1cccc(C)c1` (stereo not given) gave KDM5B inhibitor inactive.
For Cc1noc([C@@H]2CN(Cc3c(F)cccc3F)C[C@H]2CO)n1 the results were KDM5B inhibitor inactive.
CC(=O)Nc1cccc(-c2cnc3n[nH]c(-c4ccc(F)cc4C)c3n2)c1 was read as KDM5B inhibitor 35.5µM.
Cc1cc(F)cc(CN2CCc3nc(C(=O)NCC4CC4)oc3CC2)c1 was read as KDM5B inhibitor inactive.
For Cn1cc([C@@H](NC(=O)c2ccc3scnc3c2)C2CC(O)C2)cn1 (stereo not given in full) the results were KDM5B inhibitor inactive.
Screening CN(C)C(=O)c1ccc(OC2CCN(C(=O)c3ccoc3)CC2)nc1 returned KDM5B inhibitor inactive.
Screening Cc1ccc(C2C(C#N)=C(SCC(=O)Nc3cccc(Cl)c3)NC3=C2C(=O)CCC3)o1 (stereo not given) returned KDM5B inhibitor inactive.
For NC1CCC(NC(=O)C2CCCN(C3CCN(CCc4ccccc4)CC3)C2)CC1 (stereo not given) the results were KDM5B inhibitor inactive.
`COc1cccc(CN2CCCn3nc(C)c(-c4ccccc4[S+](C)(=O)[O-])c32)c1` gave KDM5B inhibitor inactive.
For CC(=O)Nc1cccc(-c2ccc3ncn(Cc4ccccn4)c(=O)c3n2)c1 the results were KDM5B inhibitor inactive.
For CC1(C(=O)NCc2ccccc2)CCCCC(=O)N1 (stereo not given) the results were KDM5B inhibitor inactive.
COc1cccc(CNC(=O)[C@H]2CCC[C@H]2NC(=O)c2ccncc2)c1OC was read as KDM5B inhibitor inactive.
For CNC(=O)c1cn2c(n1)CN(C(=O)c1ccccc1)CC2 the results were KDM5B inhibitor inactive.
Screening Cc1noc2c(NCc3cccnc3)cc(-c3cccc(C(F)(F)F)c3)nc12 returned KDM5B inhibitor inactive.
O=C(COc1ccc(-c2nnco2)cc1)c1ccc(F)c(F)c1 was read as KDM5B inhibitor inactive.
For COc1ccc(CN2CC3ON=C(C(=O)O)C3C2)cc1 (stereo not given) the results were KDM5B inhibitor inactive.
COc1ccc(S(=O)(=O)N(Cc2cc3ccccc3[nH]c2=O)C(C)C)cc1 was read as KDM5B inhibitor inactive.
Screening CN1C(=O)c2cccn2CC1CNC(=O)c1cccs1 (stereo not given) returned KDM5B inhibitor inactive.
`CN(CC[C@H]1CN(C(=O)c2ccnc(Cl)c2)CC[C@H]1CC(=O)O)c1ccccc1` gave KDM5B inhibitor inactive.
For CCc1ccc(C(NS(=O)(=O)c2cccs2)c2cccs2)cc1 (stereo not given) the results were KDM5B inhibitor inactive.
`O=C(CSc1nnc2ccc(-c3ccccn3)nn12)N1CCN(c2ccccc2)CC1` gave KDM5B inhibitor inactive.
`CC(=O)Nc1cccc(-c2cnc3n[nH]c(-c4ccccc4C)c3n2)c1` gave KDM5B inhibitor 39.8µM.
Screening CN(C)c1ccc(-c2nnc([C@H]3CCN(Cc4ccccn4)C3)o2)cc1 returned KDM5B inhibitor 35µM.
`COc1ccc(-c2onc(C)c2C(=O)N2CCC(Cc3ccc(F)cc3)CC2)cc1` gave KDM5B inhibitor inactive.
Screening O[C@@H]1C[C@@H](c2nc(-c3ccccc3)no2)N(Cc2ncc[nH]2)C1 returned KDM5B inhibitor inactive.
CN(Cc1cccnc1)C(=O)CC1C(=O)NCCN1Cc1ccc(-c2ccccc2)cc1 (stereo not given) was read as KDM5B inhibitor inactive.
For CC(CNC(=O)Cn1nc(C(N)=O)c2ccccc2c1=O)(c1ccccc1)c1ccccc1 the results were KDM5B inhibitor inactive.
Screening C[S+](=O)([O-])c1cccc(-c2ncc3c(n2)OCCN(Cc2ccccc2)C3=O)c1 returned KDM5B inhibitor inactive.
For O=C1COCC2(CN1Cc1cccc(OC(F)(F)F)c1)CN(C(=O)C1CCOCC1)C2 the results were KDM5B inhibitor inactive.
`Cc1cc(=O)n(CC(=O)NCc2ccc(F)cc2)c(N2CCc3ccccc3C2)n1` gave KDM5B inhibitor inactive.
Cc1ccc(-c2nonc2NC(=O)c2ccco2)cc1C was read as KDM5B inhibitor inactive.
`Cc1ccc(Cl)cc1NC(=O)c1n[nH]c(=O)c2ccccc12` gave KDM5B inhibitor inactive.
